SMILES strings stand for the structures. Screen size: about 67,000 compounds; about 300 (0.45%) showed an effect of 50% or more. Only a selection was taken, and strong results are over-represented in it overall.

Polyketide synthase Pks13 (Mycobacterium tuberculosis (strain ATCC 25618 / H37Rv)), sequence (I6X8D2 whole entry): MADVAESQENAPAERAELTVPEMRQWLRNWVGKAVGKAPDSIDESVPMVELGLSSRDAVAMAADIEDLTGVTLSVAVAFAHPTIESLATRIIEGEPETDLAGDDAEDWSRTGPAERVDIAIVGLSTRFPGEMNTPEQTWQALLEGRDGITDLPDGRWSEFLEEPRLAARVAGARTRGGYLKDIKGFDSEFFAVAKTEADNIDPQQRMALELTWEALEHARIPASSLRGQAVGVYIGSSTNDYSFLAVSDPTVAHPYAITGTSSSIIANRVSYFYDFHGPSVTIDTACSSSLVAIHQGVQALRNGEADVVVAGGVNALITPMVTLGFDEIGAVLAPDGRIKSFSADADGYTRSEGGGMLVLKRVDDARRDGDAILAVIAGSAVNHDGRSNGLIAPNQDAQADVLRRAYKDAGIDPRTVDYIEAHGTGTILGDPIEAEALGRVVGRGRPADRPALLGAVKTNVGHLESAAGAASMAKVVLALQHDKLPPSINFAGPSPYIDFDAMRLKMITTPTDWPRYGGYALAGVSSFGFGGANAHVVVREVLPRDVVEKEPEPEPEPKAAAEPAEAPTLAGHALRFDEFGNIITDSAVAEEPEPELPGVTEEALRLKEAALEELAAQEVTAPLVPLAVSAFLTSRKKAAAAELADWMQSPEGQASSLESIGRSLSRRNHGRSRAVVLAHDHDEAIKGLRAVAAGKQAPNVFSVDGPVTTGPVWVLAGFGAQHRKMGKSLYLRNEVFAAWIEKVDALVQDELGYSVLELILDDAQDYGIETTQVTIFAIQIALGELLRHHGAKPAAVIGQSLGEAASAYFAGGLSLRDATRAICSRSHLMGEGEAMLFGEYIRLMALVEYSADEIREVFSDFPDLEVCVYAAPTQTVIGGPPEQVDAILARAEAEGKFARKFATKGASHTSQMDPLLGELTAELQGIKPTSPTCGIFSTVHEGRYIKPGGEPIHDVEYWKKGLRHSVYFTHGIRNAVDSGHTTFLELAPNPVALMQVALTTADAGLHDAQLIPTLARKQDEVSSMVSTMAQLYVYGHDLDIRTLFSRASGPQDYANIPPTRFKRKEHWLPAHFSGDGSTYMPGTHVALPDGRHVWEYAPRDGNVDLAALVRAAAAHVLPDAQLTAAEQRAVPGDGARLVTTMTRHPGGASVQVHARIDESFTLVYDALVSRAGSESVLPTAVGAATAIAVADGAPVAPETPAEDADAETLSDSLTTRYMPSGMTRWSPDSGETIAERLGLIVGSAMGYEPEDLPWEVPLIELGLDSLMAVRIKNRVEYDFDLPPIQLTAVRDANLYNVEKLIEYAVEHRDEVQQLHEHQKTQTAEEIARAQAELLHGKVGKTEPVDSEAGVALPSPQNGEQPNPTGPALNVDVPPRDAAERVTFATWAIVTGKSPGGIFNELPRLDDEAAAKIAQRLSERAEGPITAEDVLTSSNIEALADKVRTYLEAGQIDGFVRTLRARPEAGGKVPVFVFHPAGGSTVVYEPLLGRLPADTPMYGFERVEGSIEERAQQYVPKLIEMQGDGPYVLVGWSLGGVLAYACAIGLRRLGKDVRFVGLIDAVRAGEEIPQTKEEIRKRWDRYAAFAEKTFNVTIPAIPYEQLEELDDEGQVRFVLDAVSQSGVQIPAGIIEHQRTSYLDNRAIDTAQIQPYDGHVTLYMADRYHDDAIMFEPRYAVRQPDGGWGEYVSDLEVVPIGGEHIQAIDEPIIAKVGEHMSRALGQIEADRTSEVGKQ

This test concerns the target Polyketide synthase Pks13 (Mycobacterium tuberculosis (strain ATCC 25618 / H37Rv)) (UniProt I6X8D2). The test can be described thus: Mycobacterium tuberculosis Polyketide synthase 13 Thioesterase (PKS13). The format is functional. Also on record: scale not given: in the data most compounds retested in dose-response had high values. The note with it: 30 µM.
`CC(=O)N1CCCN(C(=O)NC(C)c2csc3ccccc23)CC1` (stereo not given): the Percent Effect is -15.4%. In the case of `COCCNc1nc2c(c(NCCc3cccs3)n1)CCNCC2`, the Percent Effect worked out at -17.6%. Turning to `COCCN1C[C@H]2CN(C(=O)c3ccc4c(c3)OCO4)CCN2C1=O`, the Percent Effect is 8.89%. The value for `CC(C)Cc1nc(CN2CCc3onc(-c4cccc(F)c4)c3C2)no1` was 3.75%; that for `COc1ccccc1-c1ccnc2nc(N3CCCCC3)[nH]c(=O)c12` was 71.7%; that for `CC(C)CN1CCS(=O)(=O)[C@@H]2CCN(S(=O)(=O)N(C)C)CC[C@@H]21` was -30.1%. The same measure for `CCS(=O)(=O)N1CC[C@H]2OCC[C@@]2(c2nnc(C)o2)C1`: -32.8%; for `NC(=O)C1CCN(C(=O)NCc2ccc3c(c2)OCCO3)CC1`: -21.9%; for `Cn1cc(CN2C[C@@H]3COC[C@@H](C(=O)N4CCCCO4)[C@@H]3C2)cn1`: -30.5%. The same measure for `Cc1c(C(=O)N2CCC2)nnn1-c1ccc2ncccc2c1`: -7.58%; for `c1cncc(COC[C@H]2CC[C@H]3[C@H](CCN3Cc3cccs3)O2)c1`: -37.9%; for `Cc1ccccc1CN1CC[C@H]2C[C@H](C(=O)N(C)C)O[C@H]2C1`: -13.3%. For the compound `COc1cc2nc(NCc3ccc(C)nc3)nc(N)c2cc1OC`, the Percent Effect was -17.5%.

`Cc1noc(C)c1CCC(=O)NCC1(O)CCCN(c2ccccn2)C1` (stereo not given): the Percent Effect was 9.52%.

For `Fc1ccc(CN2CCO[C@H]3[C@H](OCCN4CCCC4)CC[C@@H]32)cc1`, the Percent Effect was -7.44%. With `CN1C(=O)[C@H]2CC[C@@H]1CN(c1ncnc3ccsc13)C2`, the Percent Effect was 38.1%.

Consider `c1ccc(CCCN2CC[C@H](c3nnc(-c4cccnc4)o3)C2)cc1`, for which the Percent Effect is -20%. The same measure for `CC(C)c1nc(CN(C)C2CCN(CCS(C)(=O)=O)C2)no1` (stereo not given): -22.6%; for `CN(CC(N)=O)C(=O)c1cc(Cl)c(Cl)n1C`: -6.47%. With `CC(C)CCN1CCc2cc(C(=O)N(C)C)c(NCC3CC3)nc2CC1`, the Percent Effect is -8.68%.

Consider `CC(C)CN1C(=O)CO[C@@H]2CN(C(=O)N3CCOCC3)C[C@H]21`, for which the Percent Effect is -27.7%. As for `COCCN1C[C@H]2[C@@H](C1)N(C(=O)CCc1ccccc1)CC[C@H]2OC`, the Percent Effect was -5.76%. The value for `CCc1nc(Cn2c(=O)c3c(C(F)(F)F)cc(C)nc3n2C)no1` was 9.67%; that for `CN(C)C[C@@H]1[C@H]2CN(C(=O)c3cc(=O)[nH]c4ccc(F)cc34)C[C@@H]12` was 55.8%. Consider `O=C(C1CC(=O)N(c2ccccc2Br)C1)N1CCCCCC1` (stereo not given), for which the Percent Effect was -11.4%.

As to `O=C(c1cnn(-c2ccccc2)c1)N1CCN(c2cnccn2)CC1`, the Percent Effect is -16.8%. The same measure for `Cc1nc(COC[C@@H]2CC[C@H]3[C@H](CCN3c3ncccn3)O2)cs1`: -28.4%; for `COCCn1c2c(ccc1=O)CCN(Cc1ccoc1)CC2`: 19%. As for `CC(=O)N1CCC(NC(=O)c2cc(Cl)ccc2-n2cnnn2)CC1`, the Percent Effect is -14.8%.

Take `Cc1noc(C)c1C(=O)N1CCCCC1c1cc(C)n2ccnc2n1` (stereo not given): the Percent Effect was -1.89%.

For the compound `CCOc1ccc2nc(CN3CCC(CN)C3)ccc2c1` (stereo not given), the Percent Effect was -11.4%. The same measure for `O=C(Nc1nc2c(s1)CN(S(=O)(=O)C1CC1)CC2)c1ccc(Cl)s1`: 13.8%; for `Cc1noc(C)c1CN1CC[C@H]2C[C@H](c3ccncn3)O[C@@H]2C1`: -14.6%; for `Cc1nn(C)c2c(=O)n(CC(=O)NC3CCCCC3)ccc12`: -9.58%. The value for `Cn1cc(Br)c(C(=O)NCCCn2cc(Br)cn2)n1` was 27.2%; that for `O=C(C1CC1)N1CCc2ccccc2C12CCNCC2` was 61.6%; that for `Cc1noc(C)c1CN1C[C@@H]2CN(C(=O)c3cnccn3)C[C@@H]2C1` was -42.1%. `Fc1cnc(N2CCO[C@H]3CN(CC4CCCCC4)C[C@H]32)nc1`: the Percent Effect worked out at -51%. The same measure for `COc1ccc(-c2ccnc3nc(N4CCCCC4)[nH]c(=O)c23)cc1`: 75%. The same measure for `c1cnc(N2CCOCC3(CCCN(CC4CC4)C3)C2)cn1` (stereo not given): 2.73%. With `COCCN1C(=O)CC[C@@H]2[C@@H]1CCN2Cc1c(C)noc1C`, the Percent Effect is 2.01%. For `Cc1nc(-c2ccc(Cl)s2)sc1C(=O)NC(C)(C)C(N)=O`, the Percent Effect was 59.7%.

`CC(C)c1cc(CN2CCNCC2)no1`: the Percent Effect was 18.9%. On to `COc1ncccc1NC(=O)NC(C)c1nncn1C` (stereo not given), for which the Percent Effect is -5.35%.

For `CC(C)N1CCCC(c2cc(C(F)(F)F)nc3nccn23)C1` (stereo not given), the Percent Effect was 24.5%.

With `Cc1nc(C)n(C2CCCN(C(=O)c3ccccc3C)C2)n1` (stereo not given), the Percent Effect came to -12.6%. The same measure for `Cn1c(NCC(=O)N2CCCC2)c(C#N)c(=O)n(C)c1=O`: 51.5%; for `Cc1cc(CN2CC[C@@H]3O[C@@H](c4nnc(C)o4)C[C@H]3C2)no1`: -7.21%; for `COCC(=O)N1CCc2ccccc2C12CCNCC2`: -33%. In the case of `CN(Cc1ccc(N2CCOCC2)cc1)Cc1noc(C(C)(C)C)n1`, the Percent Effect was 21.8%. In the case of `Cn1nc(C2CCCN2)c2c(C(=O)NCC(F)(F)F)cc(C3CC3)nc21` (stereo not given), the Percent Effect is 119%. The same measure for `CCc1nccn1CC(=O)N1C[C@H]2CC[C@@H]1CN(C(=O)N(C)C)C2`: -13.8%; for `CCc1n[nH]c(C2CN(C(=O)Cn3ccccc3=O)CCO2)n1` (stereo not given): -11.9%. The value for `CC(C)N1CCO[C@H]2CN(C(=O)c3ccsc3)C[C@H]21` was -16%.

Consider `NC(=O)CCSc1ccccc1NCc1ccc(Cl)s1`, for which the Percent Effect came out at 75.8%.

The values are drawn from ChEMBL document CHEMBL3988442, “University of Dundee, Small-Polar-MMV Screening Library” (2021).
